Test results from PubChem BioAssay (NCATS).
Results filed as inconclusive are left out. A number with no mark means an inactive call. Activity calls are given as the source filed them. Calls come from the whole dose curve; as a rule, active = well fitted inhibition curve with a large enough effect; inconclusive = small, poorly fitted or top-dose-only effect; inactive = no such curve, though single readings can be large or run the other way.

Assay: Primary qHTS for small molecule stabilizers of the endoplasmic reticulum resident proteome: Secreted ER Calcium Modulated Protein (SERCaMP) assay (AID 1508630)
Conditions: SH-SY5Y GLuc-SERCaMP (Gaussia luciferase released on ER calcium loss) secretion, thapsigargin, luminescence; series mostly up to 38.4 µM; activity change, negative = inhibition: at the top concentration
Procedure, shortened: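 The SH-SY5Y reporter protocol was run at 3 concentrations up to 38.3 uM (primary) or 11 concentrations (follow-up): 16 h compound, 100 nM thapsigargin for 4 h, then extracellular luciferase luminescence.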
% is set by controls: 0 for no effect and ±100 for the full control effect; potency is the fitted concentration of half-maximal effect.

| SMILES | activity change, negative = inhibition [%] | Potency |
| --- | --- | --- |
| C[C@]12CC[C@H](O)CC1=CC[C@H]1[C@H]3CCC(=O)[C@@]3(C)CC[C@@H]12 | 75.9 | – |
| C#CCOC(=O)C1=CCCN(C)C1 | – | inactive |
| COc1cc(C(O)CN)ccc1O (stereo not drawn) | -25 | – |
| COc1ccc2c(c1)CN(C)CC2c1ccc(Cl)c(Cl)c1 (stereo not drawn) | 26.3 | – |
| C[C@]12CC[C@H]3[C@@H](CCC4=CC(=O)CC[C@@]43C)[C@H]1CC[C@H]2O | 0.0737 | – |
| NCCc1c[nH]c2ccccc12 | – | inactive |
| O=C1CCCN1CC#CCN1CCCC1 | – | inactive |
| O=[N+]([O-])c1ncc[nH]1 | 137 | – |
| C=CCON=C(C[C@H]1O[C@@H]2O[C@]3(C)CC[C@@H]4[C@H](C)CC[C@@H]([C@H]1C)[C@@]24OO3)[C@H]1O[C@@H]2O[C@]3(C)CC[C@H]4[C@H](C)CC[C@@H]([C@@H]1C)[C@@]24OO3 | 88.8 | – |
| N#C[C@H](O[C@@H]1O[C@H](CO[C@@H]2O[C@H](CO)[C@H](O)[C@H](O)[C@H]2O)[C@H](O)[C@H](O)[C@H]1O)c1ccccc1 | 74.4 | – |
| NC(=NCCC[C@H](N)C(=O)O)N[N+](=O)[O-] | – | inactive |
| C[N+]1(C)C2CCC1CC(OC(=O)C(CO)c1ccccc1)C2 (stereo not drawn) | – | inactive |
| S=C(NC1CCCCC1)N1CCC(c2cnc[nH]2)CC1 | – | inactive |
| NC(N)=NOCCC(N)C(=O)O (stereo not drawn) | -3.31 | – |
| C[C@H]([C@H](O)CCC(C)(C)O)[C@H]1CC[C@@]2(O)C3=CC(=O)[C@@H]4C[C@@H](O)[C@@H](O)C[C@]4(C)[C@@H]3CC[C@]12C | 18.5 | – |
| Cc1c(N)nc([C@H](CC(N)=O)NC[C@@H](N)C(N)=O)nc1C(=O)N[C@H](C(=O)N[C@@H](C)[C@H](O)[C@@H](C)C(=O)N[C@@H](C(=O)NCCc1nc(-c2nc(C(=O)NCCC[S+](C)C)cs2)cs1)[C@@H](C)O)C(O[C@H]1O[C@H](CO)[C@H](O)[C@@H](O)[C@@H]1O[C@H]1O[C@H](CO)[C@@H](O)[C@H](OC(N)=O)[C@H]1O)c1cnc[nH]1 (stereo partly drawn) | 55.5 | – |
| C[C@]12CCC(=O)C(O)=C1CC[C@@H]1[C@H]3CCC(=O)[C@@]3(C)CC[C@@H]12 | 27.1 | – |
| O=C1CCC[C@@H]2[C@H]3CCCN4CCC[C@@H](CN12)[C@@H]34 | 54.5 | – |
| C[C@@]12OC(=O)[C@]1([C@@H](O)[C@@H]1C=CCCC1)NC(=O)[C@H]2CCCl | 0 | – |

| SMILES | activity change, negative = inhibition [%] | Potency |
| --- | --- | --- |
| COc1cc2cc(c1Cl)N(C)C(=O)C[C@H](OC(=O)C(C)C)[C@]1(C)O[C@H]1[C@H](C)[C@@H]1C[C@@](O)(NC(=O)O1)[C@H](OC)C=CC=C(C)C2 | 68.9 | – |
| Cc1nccc2c1[nH]c1ccccc12 | – | inactive |
| c1cc2c(cc1[C@H]1OC[C@H]3[C@H]1CO[C@H]3c1ccc3c(c1)OCO3)OCO2 | 17.8 | – |
| CC(=O)OCC1=C(C(=O)O)N2C(=O)[C@@H](N)[C@@H]2SC1 | 166 | – |
| C[C@@H]1O[C@@H](O[C@@H]2C=C3CC[C@@H]4[C@@H](CC[C@]5(C)[C@H](c6ccc(=O)oc6)CC[C@@]45O)[C@@]3(C)CC2)[C@H](O)[C@H](O)[C@H]1O | 5.06 | – |
| COc1cccc2c1[C@]13CCN(CC4CC4)[C@H](C2)[C@]1(OC)CCC(=O)C3 | 127 | – |
| NC(CCP(=O)(O)O)C(=O)O (stereo not drawn) | – | inactive |
| N=c1c2c(-c3ccccc3)c(-c3ccccc3)n(Cc3ccccc3)c2ncn1C1CCC(O)CC1 (stereo not drawn) | 0 | – |
| CC(=CCCC1=CCC(C2=CC(=O)OC2O)OC1O)CCC1=C(C)CCCC1(C)C (stereo not drawn) | 0 | – |
| CC(=O)NCCc1c[nH]c2ccccc12 | – | inactive |
| CCCN(CCC)[C@@H]1CCc2ccc(O)cc2C1 | – | inactive |
| CC(=O)[C@H]1CCC2C3CC[C@H]4C[C@H](O)CC[C@]4(C)C3CC[C@@]21C (stereo partly drawn) | 12.3 | – |
| CCCN(CCC)C1CCc2ccc(O)cc2C1 (stereo not drawn) | – | inactive |
| C[C@]12Cc3cn[nH]c3C[C@@H]1CC[C@@H]1[C@H]2CC[C@@]2(C)[C@H]1CC[C@]2(C)O | 41.2 | – |
| O=C(O)Cc1cnc[nH]1 | – | inactive |
| C=C[C@@H]1CN2CCC1C[C@H]2[C@H](O)c1ccnc2ccccc12 (stereo partly drawn) | 38.6 | – |
| COc1ccc2c(c1)[C@]13CCCCC1C(C2)N(C)CC3 (stereo partly drawn) | – | 0.473 µM (active) |
| CC(C)(O)C(=O)Nc1ccc([N+](=O)[O-])c(C(F)(F)F)c1 | 173 | – |
| CCC(=O)OC1CCC2C3CCC4=CC(=O)CC[C@@]4(C)C3CC[C@]12C (stereo partly drawn) | 20.9 | – |
